Of roughly 7,900 targets only a part is listed; those with a hit were picked by preference. About 0.6% of all pairs of compound and target were hits.
Compound: c1cn2cc(-c3ccc4cn[nH]c4c3)nc(Nc3ccc(N4CCOCC4)cc3)c2n1 [entospletinib]
Experiment: log2 fold change, soluble protein after heating vs DMSO (PISA); higher = thermal stabilisation; K562 cells, 10 uM, 30 min; active = over 0.2 and 3.5 SD of the protein, either way, in both replicates (recomputed)
Summary of the method: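 Quantification of soluble protein used TMTpro 16plex LC-MS/MS, with channel sums equalised. Samples were the supernatant after 21,000xg for 90 min of pooled aliquots from K562 cells (2×10^6 cells/mL) treated with 10 μM compound for 30 min, heated for 3 min over 48°C-58°C, and extracted in PBS with 0.5% NP-40 at 4°C. Values, from duplicates, describe thermal stability against control samples on a log2 fold-change scale.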

Sequence of UniProt Q5VT25 (Q5VT25 whole entry, looked up): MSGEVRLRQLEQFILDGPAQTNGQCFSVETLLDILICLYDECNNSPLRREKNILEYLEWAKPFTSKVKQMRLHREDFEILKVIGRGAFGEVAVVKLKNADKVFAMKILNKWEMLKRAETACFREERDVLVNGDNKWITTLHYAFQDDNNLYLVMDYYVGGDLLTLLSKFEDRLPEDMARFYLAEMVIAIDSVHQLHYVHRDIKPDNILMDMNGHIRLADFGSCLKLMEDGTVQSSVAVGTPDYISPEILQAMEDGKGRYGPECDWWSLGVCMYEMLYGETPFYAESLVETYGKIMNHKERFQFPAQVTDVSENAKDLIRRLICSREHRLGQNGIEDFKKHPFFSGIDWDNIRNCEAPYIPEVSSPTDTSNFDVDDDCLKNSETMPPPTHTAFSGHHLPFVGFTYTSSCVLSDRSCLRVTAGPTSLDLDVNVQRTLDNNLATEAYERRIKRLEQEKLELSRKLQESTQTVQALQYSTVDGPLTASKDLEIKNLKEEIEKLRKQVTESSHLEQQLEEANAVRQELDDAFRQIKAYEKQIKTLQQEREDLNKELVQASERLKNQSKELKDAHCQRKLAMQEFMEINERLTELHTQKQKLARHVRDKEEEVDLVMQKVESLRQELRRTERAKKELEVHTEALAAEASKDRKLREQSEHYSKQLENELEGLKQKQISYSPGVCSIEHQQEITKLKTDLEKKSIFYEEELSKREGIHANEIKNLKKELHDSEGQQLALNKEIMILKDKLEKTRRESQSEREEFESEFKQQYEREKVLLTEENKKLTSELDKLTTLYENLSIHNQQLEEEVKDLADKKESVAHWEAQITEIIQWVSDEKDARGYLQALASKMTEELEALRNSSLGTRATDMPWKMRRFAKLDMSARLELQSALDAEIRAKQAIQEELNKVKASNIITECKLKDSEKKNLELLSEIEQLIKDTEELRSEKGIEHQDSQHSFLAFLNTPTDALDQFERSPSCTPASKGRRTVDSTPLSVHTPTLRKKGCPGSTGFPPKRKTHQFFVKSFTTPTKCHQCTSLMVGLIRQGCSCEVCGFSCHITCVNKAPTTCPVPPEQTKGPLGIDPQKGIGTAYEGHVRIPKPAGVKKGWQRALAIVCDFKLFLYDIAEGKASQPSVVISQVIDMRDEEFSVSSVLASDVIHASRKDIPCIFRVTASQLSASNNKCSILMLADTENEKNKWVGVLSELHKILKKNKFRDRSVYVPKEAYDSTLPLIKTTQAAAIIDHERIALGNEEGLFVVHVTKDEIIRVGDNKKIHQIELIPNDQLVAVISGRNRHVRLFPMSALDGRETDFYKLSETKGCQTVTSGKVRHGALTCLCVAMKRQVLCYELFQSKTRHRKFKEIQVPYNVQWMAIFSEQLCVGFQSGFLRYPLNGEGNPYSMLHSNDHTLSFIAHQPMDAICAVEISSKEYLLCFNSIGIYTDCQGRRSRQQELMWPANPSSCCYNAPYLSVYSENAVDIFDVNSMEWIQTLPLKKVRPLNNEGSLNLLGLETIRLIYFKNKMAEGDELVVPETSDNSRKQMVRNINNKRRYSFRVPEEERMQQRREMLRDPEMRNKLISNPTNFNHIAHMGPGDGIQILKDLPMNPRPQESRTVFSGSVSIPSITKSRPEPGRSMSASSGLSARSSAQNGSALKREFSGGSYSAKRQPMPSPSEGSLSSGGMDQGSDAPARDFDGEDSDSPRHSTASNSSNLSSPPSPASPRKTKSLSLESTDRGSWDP
Sequence of UniProt Q96SZ6 (Q96SZ6 whole entry, looked up): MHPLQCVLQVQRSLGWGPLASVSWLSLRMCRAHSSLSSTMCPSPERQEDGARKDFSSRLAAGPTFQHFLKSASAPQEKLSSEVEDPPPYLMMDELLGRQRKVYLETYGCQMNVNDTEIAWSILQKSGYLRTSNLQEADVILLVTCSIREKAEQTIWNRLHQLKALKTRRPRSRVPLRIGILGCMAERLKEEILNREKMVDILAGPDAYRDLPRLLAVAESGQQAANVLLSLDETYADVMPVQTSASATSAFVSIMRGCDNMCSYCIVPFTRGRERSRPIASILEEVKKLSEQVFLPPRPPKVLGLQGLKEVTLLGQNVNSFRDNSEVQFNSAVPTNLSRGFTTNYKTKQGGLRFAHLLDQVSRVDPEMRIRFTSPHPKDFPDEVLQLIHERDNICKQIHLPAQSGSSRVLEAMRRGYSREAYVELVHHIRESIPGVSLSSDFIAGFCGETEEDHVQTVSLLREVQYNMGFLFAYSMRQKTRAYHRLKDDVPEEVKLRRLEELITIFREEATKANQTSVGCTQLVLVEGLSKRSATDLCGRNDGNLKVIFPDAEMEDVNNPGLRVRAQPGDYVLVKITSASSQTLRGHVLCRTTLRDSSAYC
Sequence of UniProt Q14677 (Q14677 whole entry, looked up): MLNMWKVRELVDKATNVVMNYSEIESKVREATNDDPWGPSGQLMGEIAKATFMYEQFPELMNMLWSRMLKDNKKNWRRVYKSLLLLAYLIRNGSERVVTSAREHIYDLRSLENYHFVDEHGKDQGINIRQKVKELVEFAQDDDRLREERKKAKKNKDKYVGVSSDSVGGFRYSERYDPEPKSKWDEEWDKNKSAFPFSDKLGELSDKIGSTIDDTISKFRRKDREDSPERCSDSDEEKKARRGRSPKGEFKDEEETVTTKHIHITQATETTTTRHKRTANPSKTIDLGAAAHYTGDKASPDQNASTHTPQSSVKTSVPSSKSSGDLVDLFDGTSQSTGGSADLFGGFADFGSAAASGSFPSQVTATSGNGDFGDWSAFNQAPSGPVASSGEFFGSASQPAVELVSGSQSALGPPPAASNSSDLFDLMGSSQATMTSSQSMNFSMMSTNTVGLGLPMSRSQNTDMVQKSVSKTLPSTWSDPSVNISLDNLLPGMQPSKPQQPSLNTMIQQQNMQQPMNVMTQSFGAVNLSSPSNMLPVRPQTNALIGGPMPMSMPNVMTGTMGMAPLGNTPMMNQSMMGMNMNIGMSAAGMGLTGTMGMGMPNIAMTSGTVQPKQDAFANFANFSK
Sequence of UniProt Q14790 (Q14790 whole entry, looked up): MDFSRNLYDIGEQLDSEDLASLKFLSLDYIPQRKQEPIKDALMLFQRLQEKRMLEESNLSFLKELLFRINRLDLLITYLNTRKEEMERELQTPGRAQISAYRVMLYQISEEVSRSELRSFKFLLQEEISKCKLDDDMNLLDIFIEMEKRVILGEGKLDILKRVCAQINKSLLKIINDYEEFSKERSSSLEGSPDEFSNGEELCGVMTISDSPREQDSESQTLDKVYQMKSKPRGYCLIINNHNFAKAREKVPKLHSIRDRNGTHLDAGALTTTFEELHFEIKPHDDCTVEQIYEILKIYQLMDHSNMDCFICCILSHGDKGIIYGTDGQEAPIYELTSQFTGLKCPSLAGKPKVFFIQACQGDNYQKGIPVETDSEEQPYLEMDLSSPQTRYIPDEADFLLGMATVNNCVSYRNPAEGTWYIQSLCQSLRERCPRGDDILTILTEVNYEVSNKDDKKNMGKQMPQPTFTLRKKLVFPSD
Sequence of UniProt Q9UNS2 (Q9UNS2 whole entry, looked up): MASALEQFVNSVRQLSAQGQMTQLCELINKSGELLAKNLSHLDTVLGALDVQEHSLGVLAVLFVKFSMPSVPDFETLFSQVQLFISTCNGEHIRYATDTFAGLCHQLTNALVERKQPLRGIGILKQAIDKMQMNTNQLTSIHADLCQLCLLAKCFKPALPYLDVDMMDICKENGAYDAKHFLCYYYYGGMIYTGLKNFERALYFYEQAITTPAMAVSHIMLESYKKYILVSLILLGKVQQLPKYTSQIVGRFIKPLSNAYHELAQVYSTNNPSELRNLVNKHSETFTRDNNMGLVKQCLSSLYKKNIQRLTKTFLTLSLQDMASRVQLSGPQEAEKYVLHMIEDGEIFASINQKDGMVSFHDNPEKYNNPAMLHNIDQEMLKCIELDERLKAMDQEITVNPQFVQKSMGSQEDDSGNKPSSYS
Sequence of UniProt Q00587 (Q00587 whole entry, looked up): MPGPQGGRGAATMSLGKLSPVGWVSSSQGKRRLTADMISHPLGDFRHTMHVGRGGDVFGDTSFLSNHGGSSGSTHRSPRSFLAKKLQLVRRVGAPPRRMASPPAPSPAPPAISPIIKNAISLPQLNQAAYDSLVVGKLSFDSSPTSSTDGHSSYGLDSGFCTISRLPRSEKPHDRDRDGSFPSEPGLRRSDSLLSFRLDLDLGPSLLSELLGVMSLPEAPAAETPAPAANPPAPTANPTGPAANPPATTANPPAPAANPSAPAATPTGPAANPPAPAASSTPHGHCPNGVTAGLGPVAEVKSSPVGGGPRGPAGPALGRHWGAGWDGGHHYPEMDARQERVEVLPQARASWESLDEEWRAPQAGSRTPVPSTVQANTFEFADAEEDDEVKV
Sequence of UniProt P67870 (P67870 whole entry, looked up): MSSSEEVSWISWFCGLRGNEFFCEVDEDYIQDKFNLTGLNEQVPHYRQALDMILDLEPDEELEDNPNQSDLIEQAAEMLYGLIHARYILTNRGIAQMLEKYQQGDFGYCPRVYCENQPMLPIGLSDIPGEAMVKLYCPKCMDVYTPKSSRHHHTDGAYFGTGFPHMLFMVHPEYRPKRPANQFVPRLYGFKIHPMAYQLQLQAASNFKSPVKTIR
Sequence of UniProt P24311 (P24311 whole entry, looked up): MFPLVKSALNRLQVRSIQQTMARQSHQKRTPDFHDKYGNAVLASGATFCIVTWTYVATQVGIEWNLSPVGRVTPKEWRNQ
Sequence of UniProt Q96GQ5 (Q96GQ5 whole entry, looked up): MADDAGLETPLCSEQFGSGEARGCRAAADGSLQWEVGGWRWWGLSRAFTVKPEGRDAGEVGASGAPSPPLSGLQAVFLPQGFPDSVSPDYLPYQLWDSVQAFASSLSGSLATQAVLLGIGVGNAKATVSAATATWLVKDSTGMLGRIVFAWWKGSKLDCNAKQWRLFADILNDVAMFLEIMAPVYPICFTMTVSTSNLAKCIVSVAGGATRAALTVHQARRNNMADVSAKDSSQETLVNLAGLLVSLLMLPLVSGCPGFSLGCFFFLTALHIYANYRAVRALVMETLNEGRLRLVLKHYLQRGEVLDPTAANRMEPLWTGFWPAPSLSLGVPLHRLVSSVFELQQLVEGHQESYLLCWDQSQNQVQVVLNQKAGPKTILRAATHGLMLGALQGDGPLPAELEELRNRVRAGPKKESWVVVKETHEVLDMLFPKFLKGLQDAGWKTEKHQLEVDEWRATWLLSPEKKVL

log2 fold change, inactive:
CCDC82 (UniProt Q8N4S0) 0.021, COX15 (UniProt Q7KZN9) -0.169, CNDP2 (UniProt Q96KP4) 0.03, CDC42EP1 (UniProt Q00587) -0.089, CS (UniProt F8VU34) 0.063, CLINT1 (UniProt Q14677) 0.16, CDK5RAP1 (UniProt Q96SZ6) 0.03, CDC42BPA isoform 6 (UniProt Q5VT25) 0.112, CDC42BPB (UniProt Q9Y5S2) -0.245, CDKN2AIP (UniProt Q9NXV6) -0.014, CCDC9 (UniProt Q9Y3X0) 0.115, COX7B (UniProt P24311) 0.005, CCAR2 isoform 2 (UniProt Q8N163) -0.014, COASY isoform 2 (UniProt Q13057) -0.076, CPD (UniProt O75976) 0.011, CASP8 isoform 9 (UniProt Q14790) 0.005, CAMK2G isoform 6 (UniProt Q13555) 0.131, CDAN1 (UniProt Q8IWY9) 0.023, C1D (UniProt Q13901) -0.043, CELF2 isoform 3 (UniProt O95319) 0.009, CBX5 (UniProt P45973) 0.01, CLASP2 (UniProt O75122) -0.003, CLSPN (UniProt Q9HAW4) 0.057, CSNK2B (UniProt P67870) 0.077, COPS3 isoform 2 (UniProt Q9UNS2) 0.135, CNOT2 (UniProt Q9NZN8) -0.012, C16orf58 (UniProt Q96GQ5) 0.011, C6orf120 (UniProt Q7Z4R8) -0.013, CHCHD1 (UniProt Q96BP2) -0.004, CIZ1 (UniProt Q9ULV3) -0.012, CDC123 (UniProt O75794) -0.081, C19orf54 (UniProt Q5BKX5) 0.17, CSTF2 (UniProt P33240) 0.022, CRYM-AS1 (UniProt A6NIL9) -0.459, CTBS (UniProt Q01459) 0.049, COX5A (UniProt P20674) 0.132, CES2 isoform 4 (UniProt O00748) 0.02

log2 fold change, active:
CFAP58 (UniProt Q5T655) -1.11

— the supplement of paper PMC10849652
